BAZ2B block: inhibitors of human BAZ2B bromodomain | Potency, µM (titrated, usually from 114 µM), without a hit: at the highest dose activity change, negative = inhibition, actives largely listed as inhibitors | 4.4% of 360,000 active | Q9UIF8 | AID 504333 | AlphaScreen BAZ2B-H3K14Ac peptide displacement; also: % is scaled to controls: 0 for no effect and ±100 for the full control effect; nearly all actives have a fitted effect of over 60% in size
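BAZ2B (50 nM) with biotin-H3(5-23)K14Ac peptide (50 nM) in PBS pH 7.4, 0.01% Tween-20, preformed 30 min, then compound 30 min at room temperature; top concentration 110uM. AlphaScreen streptavidin donor/nickel chelate acceptor beads (10 ug/mL final), 20 min dark, signal read.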
G9a inh: blocks human histone lysine methyltransferase G9a; 8.8% of 350,000 active; Potency, µM (doses to about 102 µM), inactives show at the highest dose activity, negative = inhibition, actives largely listed as inhibitors; Q96KQ7; AID 504332; G9a H3K9 monomethylation, AlphaScreen, 2 h; also: % is scaled to controls: 0 for no effect and ±100 for the full control effect; nearly all actives have a fitted effect of over 75% in size
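G9a (20 nM) was preincubated 15 min with compound, then reacted 2 h at room temperature with 500 nM biotin-H3K9 peptide and 20 µM SAM. Monomethyl-H3K9 detected by AlphaScreen using anti-H3K9me1 antibody.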
JMJD2A Tudor: inhibitors of human JMJD2A Tudor domain | O75164 | AlphaScreen JMJD2A-Tudor / H3K4me3 peptide binding | Potency, µM (highest dose often 114 µM), inactives show at the top dose activity change, negative = inhibition, most hits filed as inhibitors | 4.4% of 390,000 active | AID 504339; also: % is scaled to controls: 0 for no effect and ±100 for the full control effect; nearly all actives have a fitted effect of over 50% in size
HP1b chromo inh: HP1-beta chromodomain-methylated histone interaction inhibition; P83916; AlphaScreen HP1-beta / biotin-H3K9me3 peptide binding; Potency, µM (doses to about 114 µM), without a hit: top-dose activity change, negative = inhibition, most hits filed as inhibitors; 0.56% of 390,000 active; also: nearly all actives have a fitted effect of over 70% in size
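AlphaScreen: HP1-beta (50 nM) preformed 30 min with biotin-H3(1-18)K9me3 peptide (50 nM) in PBS pH 7.4, 0.01% Tween-20. Compound added for 30 min at RT, then streptavidin donor/nickel chelate acceptor beads (10 ug/mL) for 30 min.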
L3MBTL1 block: L3MBTL1 (human) inhibition. Q9Y468. AlphaScreen L3MBTL1–H3K9me1 peptide binding. Potency, µM (titrated, usually from 57.1 µM), for inactives: at the top dose activity, negative = inhibition, usual class: inhibitors. 0.66% of 230,000 active; also: % is scaled to controls: 0 for no effect and ±100 for the full control effect; nearly all actives have a fitted effect of over 60% in size
Target sequence (Q9Y468 whole entry, looked up): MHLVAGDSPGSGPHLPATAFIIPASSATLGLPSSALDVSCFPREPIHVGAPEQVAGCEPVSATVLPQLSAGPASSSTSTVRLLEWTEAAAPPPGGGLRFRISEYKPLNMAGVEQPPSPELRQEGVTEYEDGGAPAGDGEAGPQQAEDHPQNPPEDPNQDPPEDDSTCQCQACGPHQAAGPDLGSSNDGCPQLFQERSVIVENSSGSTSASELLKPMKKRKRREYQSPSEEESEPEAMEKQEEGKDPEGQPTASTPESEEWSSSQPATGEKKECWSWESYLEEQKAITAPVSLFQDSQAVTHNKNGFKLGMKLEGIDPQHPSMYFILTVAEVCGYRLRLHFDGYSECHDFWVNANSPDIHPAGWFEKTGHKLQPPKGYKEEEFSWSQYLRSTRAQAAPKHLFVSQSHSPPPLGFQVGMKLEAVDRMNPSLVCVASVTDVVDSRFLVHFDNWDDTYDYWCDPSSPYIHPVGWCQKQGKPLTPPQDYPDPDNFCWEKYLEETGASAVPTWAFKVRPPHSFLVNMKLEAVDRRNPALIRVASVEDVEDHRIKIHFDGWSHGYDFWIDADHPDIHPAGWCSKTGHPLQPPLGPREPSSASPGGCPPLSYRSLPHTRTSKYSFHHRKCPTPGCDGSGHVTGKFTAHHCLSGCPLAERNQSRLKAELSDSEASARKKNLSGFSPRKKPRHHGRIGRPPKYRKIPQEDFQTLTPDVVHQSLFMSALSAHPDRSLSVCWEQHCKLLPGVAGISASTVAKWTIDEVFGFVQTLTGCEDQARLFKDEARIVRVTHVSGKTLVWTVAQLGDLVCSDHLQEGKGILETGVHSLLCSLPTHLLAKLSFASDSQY
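AlphaScreen assay: L3MBTL1 (50 nM final) was preincubated 30 min at room temperature with biotinylated H3(1-15)K9me1 peptide (75 nM final), then 30 min with library compounds; streptavidin donor and nickel chelate acceptor beads (10 ug/mL final) added, 30 min dark.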
Active calls of the source: *; ? = inconclusive; . = no result shown; [ ] = another dose, or the depositor's remark. The list is not random: actives were taken first. Their share in the collection is about 11%. Calls follow the shape of the dose curve; as a rule, active = well fitted inhibition curve with a large enough effect; inconclusive = small, poorly fitted or top-dose-only effect; inactive = no such curve, though single readings can be large or run the other way. Potency is read from the fitted curve at half-maximal effect.

SMILES	BAZ2B block	G9a inh	JMJD2A Tudor	HP1b chromo inh	L3MBTL1 block
O=C(CSc1nc2scc(-c3ccccc3)c2c(=O)[nH]1)Nc1ccccc1	0%	.	-25%	32%	.
Cc1[nH]c2ccccc2c1C(c1ccccn1)c1c(C)[nH]c2ccccc12	35µM*	28µM*	-25%	-4%	.
O=C(OCC(=O)N1CCN(C(=O)c2ccco2)CC1)c1cc(-c2ccc(Cl)c(Cl)c2Cl)nc2ccccc12	-6%	79µM*	-13%[57.1 µM]	14%	.
COc1ccccc1NC(=O)c1ccccc1NS(C)(=O)=O	-5%	-1%[12.7 µM]	26%	51%	3%[11.4 µM]
Cc1[nH]c2ccccc2c1CCN(Cc1cccnc1)C(=S)Nc1ccc(F)cc1	.	?	?	-8%	.
CCC(CC)C(=O)NCCN1CCN(C(=O)C(CC)CC)CC1	-3%[57.1 µM]	5.6µM*	-7%	28%	-2%
Cc1cccc(N(Cc2cc3ccccc3[nH]c2=O)C(=O)c2cccc(Cl)c2)c1	-9%	?	-14%	9%	.
Cc1ccc(N2C(=O)CSC23C(=O)N(CC(=O)Nc2ccc(C)cc2C)c2ccccc23)cc1 (stereo not drawn)	12%[57.1 µM]	1%[59 µM]	-24%	13%	.
CC1(C)Oc2ccc3ccc(=O)oc3c2/C(=C/O)C1=O	-21%	45µM*	-10%	25%	0%
Cc1c(C)n2c(SCC(=O)N3CCOCC3)nnc2[nH]c1=O	-6%	-30%[0.501 µM]	32µM*	27%	1%
C#CC1(NC(=O)NCCCC)CCCCC1	1%	.	-12%	27%	11%
CCc1ccc2oc(-c3ccc(C)c(NC(=O)c4ccc(C#N)cc4F)c3)nc2c1	-4%	5%[59 µM]	-14%	29%	.
Cc1ccc(NC(=O)C2CCCN(S(=O)(=O)c3cccs3)C2)c(C)c1 (stereo not drawn)	-16%	-36%[59 µM]	-26%	-5%	.
CCOC(=O)c1nc(NNC(=O)c2ccc([N+](=O)[O-])cc2)sc1C	?	45µM*	?	-13%	-3%
Oc1ccccc1-c1nnc(COc2ccc(Cl)cc2Cl)o1	4%	?	40µM*	7%	-3%
COc1ccccc1Nc1ncc2c(n1)CCN(CC(C)C)C2	-14%	7%[59 µM]	-14%	11%	.
CCN1CCN(C(=O)c2cc3c(=O)n(C)c4ccccc4c3n2C)CC1	6%	?	-3%	57%	-8%
Oc1cccc(Nc2c3ccccc3nc3ccccc23)c1	?	40µM*	?	-7%	.
O=C(Cc1cccs1)N1CCN(c2ccc([N+](=O)[O-])cc2)CC1	56µM*	?	-28%	5%	.
C=C(C)C(=O)Nc1cccc(C2=NOC3(C2)C[C@@H](C(N)=O)N(C(=O)/C=C/CC)C3)c1 (stereo partly drawn)	7.1µM*	?	10µM*	10µM*	.
CC(=O)OCC(NC(=O)C(CCCCNC(=O)OCc1ccccc1)NC(=O)OC(C)(C)C)C1OC(n2cc(C)c(=O)[nH]c2=O)C(OC(C)=O)C1OC(C)=O (stereo not drawn)	.	.	-2%	29%	.
CCc1nn(CC(=O)N2CCCCC2)c(=O)c2cc3sccc3n12	0%	7%[59 µM]	-5%	22%	.
CN(C)c1ccc(NC(=O)CSC2=Nc3ccccc3C3=NC(CC(=O)NCc4ccc5c(c4)OCO5)C(=O)N23)cc1 (stereo not drawn)	?	?	?	-17%	.
COc1ccc2c(/C=N/Nc3ccc(C(=O)O)cc3)c[nH]c2c1	?	?	?	9%	.
OC1CCN(Cc2cccc3ccccc23)CC1	50µM*	?	79µM*	?	-4%
SMILES	BAZ2B block	G9a inh	JMJD2A Tudor	HP1b chromo inh	L3MBTL1 block
COc1ccccc1CNc1ccnc(-c2ccc(N(C)C)cc2)n1	.	1%[0.501 µM]	.	.	.
COc1cc(/C=C2\SC(=S)N(NC(=O)c3cccc(O)c3)C2=O)ccc1O	35µM*	35µM*	?	45µM*	.
COc1cc(Cl)c(C)cc1NC(=O)c1cnc2c(-c3cccc(C)c3)c(C)nn2c1C	-5%	12%[59 µM]	-8%	22%	.
CCCOc1ccc(/C(O)=C2/C(=O)C(=O)N(CCCn3ccnc3)C2c2ccco2)cc1 (stereo not drawn)	-7%	.	?	39%	-1%
Cc1c(-c2ccccc2)n(-c2ccc(Cl)cc2)c2nc3c(c(=O)n(C)c(=O)n3C)n12	2%	7%[59 µM]	4%	53%	.
CCC(C)[C@H](NC(=O)N1CC(=O)Nc2ccccc21)C(=O)NC(C)CCc1ccccc1 (stereo partly drawn)	?	?	-12%	39%	.
CCC1(c2ccccc2)NC(=O)N(CC(=O)N(CC(=O)Nc2ccccc2C(F)(F)F)Cc2ccco2)C1=O (stereo not drawn)	-24%	?	-23%	18%	-9%
CCCCCCn1c(=O)[nH]c2nc3cc(N)c(C)cc3nc2c1=O	3%	3.5µM*	-21%	5%	-5%
Cc1ccccc1Cn1c(=O)n(CCCC(=O)NCc2ccco2)c(=O)c2sccc21	5%	20%	-20%	4%	.
Cc1cccc(C(C)C)c1NC(=O)Cn1c(=O)oc2cc(S(=O)(=O)N3CCCC3)ccc21	1%	0%[59 µM]	-10%	30%	.
CCN(CC)c1ccc(/C=C2\NC(=O)NC2=O)cc1	-4%	-17%	-16%	7%	-4%
CC(C)NC(=S)NC(=O)c1ccc(-c2ccccc2)cc1	-31%	40µM*	-33%	-6%	-1%
O=C(CSc1cccc[n+]1[O-])c1ccc(Cl)s1	-19%	10µM*	3%	36%	4%
Cc1cc(C)n(CC(O)Cn2c3ccccc3c3ccccc32)c(=O)n1 (stereo not drawn)	3%	3%	-21%	4%	1%
Cc1ccc(N/N=C/c2c(O)cc(C)oc2=O)cc1	?	?	-29%	46%	2%
Cc1coc2c1C(=O)C(=O)c1c-2ccc2c1CCCC2(C)C	7.9µM*	2.2µM*	45µM*	?	?
Cc1ccc(S(=O)(=O)N(CC(=O)N=Nc2c(O)[nH]c3ccccc23)c2ccc(C)c(C)c2)cc1	-32%	12%[59 µM]	?	-13%	-11%
CC(C)[C@H](NC(=O)c1ccc(Cl)cc1Cl)C(=O)NNC(=O)c1ccco1	.	.	-3%	57%	3%
COc1cc(CN2CC(=O)N(c3cc(Cl)ccc3C)C2=S)cc(OC)c1OC	-18%	?	?	12%	.
COc1ccc(NC(=O)C2CCCCN2N)cc1OC (stereo not drawn)	9%	?	-18%[11.4 µM]	-11%	-4%
Cc1cccc(NC2=CC(c3cccc(Br)c3)N(c3cccc(C)c3)C2=O)c1 (stereo not drawn)	-25%	-44%[59 µM]	-17%	40%	.
O=C(c1ccc(-c2cccc(C(F)(F)F)c2)o1)N1CCN(c2ccccc2)CC1	1%	3.5µM*	-28%	12%	-7%
COc1ccc(Cl)cc1NC(=O)Cn1c2ncccc2c(=O)n1-c1ccc(C)c(C)c1	-1%	8%[59 µM]	?	15%	.
CC1=NN(c2ccccc2)C(=O)/C1=C/c1ccc[nH]1	11µM*	22µM*	16µM*	16µM*	?
CC1CCc2c(sc(NC(=O)c3cc(-c4ccc(F)cc4)on3)c2C(N)=O)C1 (stereo not drawn)	2%	-4%[59 µM]	-7%	13%	.
COc1ccc2c(CC(=O)OCC(=O)Nc3ccc4c(c3)OCO4)coc2c1	?	?	20µM*	?	.
O=[N+]([O-])c1ccc(CSc2ncnc3c2ncn3[C@@H]2O[C@H](CO)[C@H](O)[C@H]2O)cc1	.	19%[12.7 µM]	.	.	.
CCCn1c(SCC(=O)N2c3ccc(F)cc3CCC2C)nnc1-c1ccccn1 (stereo not drawn)	5%	-12%[59 µM]	71µM*	?	-13%

Source: PubChem (National Center for Advancing Translational Sciences (NCATS))
